# Results reported in ChEMBL document CHEMBL1157539, “Thousands of chemical starting points for antimalarial lead identification” (Nature, 2010).
# What was measured:
# Format in all cases: functional
# Plasmodium falciparum [1] = experiment: GSK_TCMDC: Inhibition of Plasmodium falciparum 3D7 in whole red blood cells, using parasite LDH activity as an index of growth. Test compounds present at 2uM
# Plasmodium falciparum [2] = experiment: GSK_TCMDC: Inhibition of Plasmodium falciparum Dd2 in whole red blood cells, using parasite LDH activity as an index of growth. Test compounds present at 2uM
# HepG2 = experiment: GSK_TCMDC: Percent inhibition of human HepG2 cell line. Test compounds present at 10uM.
Structure (SMILES),Inhibition (Plasmodium falciparum [1]) [%],Inhibition (Plasmodium falciparum [2]) [%],Inhibition (HepG2) [%]
CC(C)CNCc1ccc(-c2ccccc2CNC2CCN(Cc3ccccc3)CC2)cc1.O=C(O)C(F)(F)F,100,41,28
CCOc1c(CNCCCNc2cc(O)c3ccccc3n2)cc(I)cc1OC,91,6,0
COc1cc2nc(N3CCC(CNCc4ccc(-c5ccc(C(F)(F)F)cc5)cc4)CC3)nc(N)c2cc1OC,99,100,99
C=C[C@]1(C)C[C@@H](OC(=O)CNC[C@@H](O)CN2C[C@H](c3ccnc4ccc(OC)nc34)OC2=O)[C@@]2(C)[C@@H]3C(=O)CC[C@@]3(CC[C@@H]2C)[C@@H](C)[C@@H]1O,89,82,0
O=C(NCc1cccs1)[C@H](Cc1ccccc1)Nc1ccnc(NCCc2ccccc2)n1.O=C(O)C(F)(F)F,85,59,0
O=C(O)C(F)(F)F.OCC1CCN(Cc2ccc(-c3ccc(-c4nc5cc(F)ccc5[nH]4)s3)cc2)CC1,100,98,14
CCNc1cc(C(=O)N[C@@H](Cc2ccccc2)[C@H](O)CNCCc2cccc(C(F)(F)F)c2)cc(N2CCCC2=O)c1.O=CO,96,93,7
Cl.N#Cc1ccc2c(c1)CCN(CCC1CCC(NC(=O)c3cc4ccc(Br)cc4[nH]3)CC1)C2 (stereo not drawn),100,17,12
Cc1cc2ncn(-c3nccc(NCc4ccc(F)c(C)c4)n3)c2cc1C.O=C(O)C(F)(F)F,90,82,10
COc1ccc2ccccc2c1CNCCCCCCNCc1c(OC)ccc2ccccc12.Cl,100,35,99
CCCCOC(=O)c1ccc(NC(=O)Nc2ccc(Cn3ncc(N4CCCNCC4)c(Cl)c3=O)cc2)cc1.O=C(O)C(F)(F)F,92,74,2
CC(C)N1CCN(CCCCNc2c3ccccc3nc3ccccc23)CC1.Cl,100,0,38
N#Cc1ccc(C(=O)Nc2ccc(Cl)c(N3CCN(CCc4ccccc4)CC3)c2)cc1.O=C(O)C(F)(F)F,90,35,5
CN(CCCNCc1cccc2ccccc12)CCCNCc1cccc2ccccc12.Cl,100,94,93
COc1ccc(CNC2CCN(C)CC2)cc1-c1ccc(S(=O)(=O)NCCc2ccccn2)s1.O=C(O)C(F)(F)F,100,12,6
COc1ccc2nc(N=C3NC4(c5ccccc5)NC(=Nc5nc6ccc(OC)cc6[nH]5)NC4(c4ccccc4)N3)[nH]c2c1.O=C(O)C(F)(F)F (stereo not drawn),100,85,0
O=C(N1CCN(c2cccc(C(F)(F)F)c2)CC1)C(Cl)(Cl)Cl,89,35,0
CCCCCCN1CCN(Cc2cccc(NC(=O)c3cc4ccccc4o3)c2)CC1.O=C(O)C(F)(F)F,93,83,20
Cc1cccc2nc(-c3cccc(-c4cccc(CN5CCCC5CN)c4)c3)[nH]c12.O=C(O)C(F)(F)F (stereo not drawn),100,72,15
Br.CCOC(=O)c1cc(Cl)ccc1OCCCON1C(=N)N=C(N)NC1(C)C,94,95,69
CCNc1cc(C(=O)N[C@@H](Cc2ccccc2)[C@H](O)CNCc2cccc(-c3cncnc3)c2)cc(N2CCCC2=O)c1.O=C(O)C(F)(F)F,97,96,5
Cc1ccc(NC(=O)c2ccc(Cl)c(Cl)c2)cc1-c1ccc(C(=O)Nc2ccncc2)cc1,99,79,39
COc1ccc2nc(C)cc(Nc3ccc(Oc4ccc5ccccc5c4)c(Cl)c3)c2c1,100,99,40
CN(C)CC(=O)Nc1cccc(Nc2nccc(NCC(O)c3ccccc3)n2)c1 (stereo not drawn),100,3,30
Cn1nc(-c2ccc(CN[C@@H]3CCc4ccc(O)cc43)cc2)c2cnc(NC3CCCC3)nc21,97,8,12
CC(Cc1ccc(C(=O)Nc2ccc(CC(C)NCCc3cccc(Cl)c3)cc2)cc1)NCCc1ccc(C(F)(F)F)cc1 (stereo not drawn),100,88,98
